From PubChem BioAssay (EPA / NIEHS)
Inconclusive results are not listed. The source made the active and inactive calls. Rule for the calls, unless noted: active = hit-call score of the fitted dose curve at least 0.9, where 1 is the maximum; inconclusive = response in the unintended direction; inactive = score below 0.9.

Experiments:
[1] = ATG_NRF2_ARE_CIS: Attagene CIS-FACTORIAL HepG2 Assay for human Nuclear Factor Erythroid 2 Related Factor 2 (NFR2) response to Antioxidant Response Elements (ARE) (AID 2282992; active = hit-call score of the fitted dose curve at least 0.9, where 1 is the maximum; inactive = score below 0.9;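 for AC50: reporter mRNA level measured by RT-PCR and capillary electrophoresis fluorescence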); settings: HepG2 Attagene ARE/NRF2 reporter, transcription factor activity; actives raise or lower the signal
Procedure, shortened: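 Multiplexed reporter mRNA profiling in HepG2 after a 24 h chemical exposure. Curves fitted in both directions relative to DMSO negative control.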

[2] = ATG_Oct_MLP_CIS: Attagene CIS-FACTORIAL HepG2 Assay for human Octamer-Binding Transcription Factor (Oct) (AID 2282993; active = hit-call score of the fitted dose curve at least 0.9, where 1 is the maximum; inactive = score below 0.9); settings: HepG2 Attagene cis-factorial Oct reporter, mRNA; actives raise or lower the signal
Procedure, shortened: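 After 24 h compound exposure, transfected HepG2 cells were lysed for total RNA; reporter-specific cDNA was PCR-amplified, fluorescently labelled and sized by capillary electrophoresis. Bidirectional curve fitting used DMSO as baseline.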

[3] = biological target: Cellular tumor antigen p53 (Homo sapiens) (UniProt P04637); assay: ATG_p53_CIS: Attagene CIS-FACTORIAL HepG2 Assay for human p53 Transcription Factor (AID 2282994; active = hit-call score of the fitted dose curve at least 0.9, where 1 is the maximum; inactive = score below 0.9); settings: HepG2 p53 cis-element reporter, Attagene mRNA; actives raise or lower the signal
Procedure, shortened: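 Multiplexed reporter mRNA assay in human HepG2 liver cells; cis-regulated units report endogenous factor activity. Values come from bidirectional curve fitting against DMSO negative control after 24 h treatment.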

[4] = biological target: human Peroxisome Proliferator-activated Receptor alpha (PPARa), PPARA (gene 5465) (UniProt Q07869); assay: ATG_PPARa_TRANS: Attagene TRANS-FACTORIAL HepG2 Assay for human Peroxisome Proliferator-activated Receptor alpha (PPARa) (AID 2283001)
Procedure, shortened: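 HepG2 cells transiently transfected with multiplexed GAL4-UAS reporters driven by exogenous chimeric NR-Gal4 proteins; reporter mRNA measured after 24 h dosing. Read-out by RT-PCR, 6-FAM labelling, HpaI digestion and capillary electrophoresis; gain of signal versus DMSO.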

[5] = biological target: human Peroxisome Proliferator-activated Receptor delta (PPARd), PPARD (gene 5467) (UniProt Q03181); assay: ATG_PPARd_TRANS: Attagene TRANS-FACTORIAL HepG2 Assay for human Peroxisome Proliferator-activated Receptor delta (PPARd) (AID 2283002)
Procedure, shortened: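 HepG2 cells transiently transfected with GAL4-UAS multiplexed reporter units driven by exogenous chimeric NR-GAL4 proteins; 24 h compound exposure. Reporter mRNA measured by RT-PCR, 6-FAM primer extension, HpaI digestion and capillary electrophoresis; gain of signal fitted relative to DMSO.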

[6] = biological target: Nuclear receptor subfamily 1 group I member 2 (Homo sapiens) (UniProt O75469); assay: ATG_PXR_TRANS: Attagene TRANS-FACTORIAL HepG2 Assay for human Pregnane X Receptor (PXR) (AID 2283008)
Procedure, shortened: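 Measures mRNA induction of a GAL4-UAS-driven reporter in human HepG2 cells transiently expressing PXR fused to Gal4, following 24 h treatment. DMSO served as negative control and baseline.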

[7] = biological target: human RAR-related Orphan Receptor beta (RORb), RORB (gene 6096) (UniProt Q92753); assay: ATG_RORb_TRANS: Attagene TRANS-FACTORIAL HepG2 Assay for human RAR-related Orphan Receptor beta (RORb) (AID 2283010)
Procedure, shortened: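 HepG2 cells transiently transfected with GAL4-UAS reporter units expressing chimeric NR-Gal4 protein; reporter mRNA measured 24 h after dosing by RT-PCR, 6-FAM labelling and capillary electrophoresis. Gain-of-signal fitted relative to DMSO baseline.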

[8] = biological target: Retinoic acid receptor RXR-alpha (Homo sapiens) (UniProt P19793); assay: ATG_RXRa_TRANS: Attagene TRANS-FACTORIAL HepG2 Assay for human Retinoid X Receptor alpha (RXRa) (AID 2283012)
Procedure, shortened: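 HepG2 cells transiently transfected with GAL4-UAS reporter units and chimeric RXRa-Gal4 protein, treated 24 h. Reporter mRNA measured by RT-PCR, fluorescent labelling, HpaI digestion and capillary electrophoresis. Induction fitted against DMSO.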

[9] = biological target: human Retinoid X Receptor beta (RXRb), RXRB (gene 6257) (UniProt P28702); assay: ATG_RXRb_TRANS: Attagene TRANS-FACTORIAL HepG2 Assay for human Retinoid X Receptor beta (RXRb) (AID 2283013)
Procedure, shortened: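 HepG2 cells were transiently transfected with multiplexed GAL4-UAS reporters and a chimeric RXRb-Gal4 construct, then exposed for 24 h. Reporter mRNA was quantified by RT-PCR, FAM labeling, HpaI digestion and capillary electrophoresis; gain of signal was scored against DMSO.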

[10] = biological target: human Retinoic Acid Receptor beta (RARb), RARB (gene 5915) (UniProt P10826); assay: ATG_RARb_TRANS: Attagene TRANS-FACTORIAL HepG2 Assay for human Retinoic Acid Receptor beta (AID 2283004)
Procedure, shortened: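 HepG2 cells transiently transfected with multiplexed GAL4-UAS reporter units expressing chimeric NR–Gal4 fusions; 24 h compound exposure. Reporter mRNA quantified by RT-PCR, 6-FAM labelling, HpaI digestion and capillary electrophoresis; gain-of-signal fitted against DMSO baseline.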

[11] = biological target: Retinoic acid receptor alpha (Homo sapiens) (UniProt P10276); assay: ATG_RARa_TRANS: Attagene TRANS-FACTORIAL HepG2 Assay for human Retinoic Acid Receptor alpha (RARa) (AID 2283005)
Procedure, shortened: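 HepG2 transiently transfected with multiplex GAL4-UAS reporter units including a human RARa–GAL4 chimera; 24 h compound exposure. Reporter mRNA quantified by RT-PCR, 6-FAM labeling and capillary electrophoresis; gain of signal versus DMSO.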

[12] = biological target: Peroxisome proliferator-activated receptor gamma (Homo sapiens) (UniProt P37231); assay: ATG_PPARg_TRANS: Attagene TRANS-FACTORIAL HepG2 Assay for human Peroxisome Proliferator-activated Receptor-gamma (PPARg) (AID 2283007)
Procedure, shortened: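 Transient transfection of HepG2 with GAL4-UAS-driven reporter units; chemical dosing 24 h; total RNA → oligo(dT) RT → PCR with reporter primers → 6-FAM primer extension → HpaI digest 2 h 37 C → capillary electrophoresis. Positive direction vs DMSO.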

[13] = biological target: human RAR-related Orphan Receptor gamma (RORg), RORC (gene 6097) (UniProt P51449); assay: ATG_RORg_TRANS: Attagene TRANS-FACTORIAL HepG2 Assay for human RAR-related Orphan Receptor gamma (RORg) (AID 2283011)
Procedure, shortened: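 Readout: reporter transcript induction (RT-PCR, fluorescent primer extension, capillary electrophoresis) after 24 h compound exposure of transiently transfected HepG2 cells carrying a RORg-Gal4 chimera and GAL4-UAS reporters; DMSO served as baseline, with increasing signal fitted.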

[14] = biological target: human Retinoic Acid Receptor gamma (RARg), RARG (gene 5916) (UniProt P13631); assay: ATG_RARg_TRANS: Attagene TRANS-FACTORIAL HepG2 Assay for human Retinoic Acid Receptor gamma (RARg) (AID 2283009)
Procedure, shortened: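 HepG2 transiently transfected with GAL4-UAS reporter units and chimeric NR-Gal4 constructs; 24 h compound exposure. Reporter mRNA quantified by RT-PCR, FAM labeling, HpaI digestion and capillary electrophoresis; gain-of-signal versus DMSO.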

Measured: AC50

Cellular tumor antigen p53 (Homo sapiens), sequence (P04637 whole entry, looked up): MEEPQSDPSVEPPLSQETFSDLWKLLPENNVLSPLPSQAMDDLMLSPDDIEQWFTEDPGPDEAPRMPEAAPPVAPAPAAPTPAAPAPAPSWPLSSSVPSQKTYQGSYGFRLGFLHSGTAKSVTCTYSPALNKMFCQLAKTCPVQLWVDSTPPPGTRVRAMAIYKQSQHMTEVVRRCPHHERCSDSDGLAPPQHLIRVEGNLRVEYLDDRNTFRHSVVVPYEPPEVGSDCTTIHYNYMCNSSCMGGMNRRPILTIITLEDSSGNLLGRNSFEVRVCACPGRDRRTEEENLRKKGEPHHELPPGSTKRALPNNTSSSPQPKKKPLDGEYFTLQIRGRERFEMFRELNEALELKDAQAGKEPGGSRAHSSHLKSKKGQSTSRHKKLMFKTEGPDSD
human RAR-related Orphan Receptor gamma (RORg), RORC (gene 6097), sequence (P51449 whole entry, looked up, the tested form may be a part): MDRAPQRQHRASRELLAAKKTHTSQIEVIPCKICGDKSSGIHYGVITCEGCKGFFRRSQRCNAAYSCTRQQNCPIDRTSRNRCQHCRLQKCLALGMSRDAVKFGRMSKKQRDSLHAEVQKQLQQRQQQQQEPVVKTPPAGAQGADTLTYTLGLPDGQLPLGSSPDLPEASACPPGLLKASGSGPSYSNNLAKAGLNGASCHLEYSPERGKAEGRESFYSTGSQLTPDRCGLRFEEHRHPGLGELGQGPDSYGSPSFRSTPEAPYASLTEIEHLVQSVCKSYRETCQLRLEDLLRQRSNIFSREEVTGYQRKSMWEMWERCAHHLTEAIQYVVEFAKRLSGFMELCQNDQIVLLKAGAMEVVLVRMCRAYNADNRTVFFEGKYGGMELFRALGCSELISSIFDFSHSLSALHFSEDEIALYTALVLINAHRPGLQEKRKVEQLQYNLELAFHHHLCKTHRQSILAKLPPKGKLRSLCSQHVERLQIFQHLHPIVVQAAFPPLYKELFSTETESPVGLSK
human Peroxisome Proliferator-activated Receptor alpha (PPARa), PPARA (gene 5465), sequence (Q07869 whole entry, looked up, the tested form may be a part): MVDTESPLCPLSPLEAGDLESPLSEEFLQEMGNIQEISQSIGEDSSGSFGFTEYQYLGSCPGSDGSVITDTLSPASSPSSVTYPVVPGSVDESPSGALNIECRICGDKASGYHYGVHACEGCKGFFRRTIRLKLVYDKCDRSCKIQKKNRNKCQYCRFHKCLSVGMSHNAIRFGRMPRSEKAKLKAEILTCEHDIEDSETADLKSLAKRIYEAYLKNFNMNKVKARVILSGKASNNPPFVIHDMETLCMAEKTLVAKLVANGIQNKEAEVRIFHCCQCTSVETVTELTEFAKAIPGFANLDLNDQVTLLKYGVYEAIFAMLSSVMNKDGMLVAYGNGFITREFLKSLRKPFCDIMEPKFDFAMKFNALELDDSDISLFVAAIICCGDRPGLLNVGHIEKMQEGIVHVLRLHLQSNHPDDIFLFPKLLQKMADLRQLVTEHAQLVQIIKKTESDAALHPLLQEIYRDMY
human Retinoid X Receptor beta (RXRb), RXRB (gene 6257), sequence (P28702 whole entry, looked up, the tested form may be a part): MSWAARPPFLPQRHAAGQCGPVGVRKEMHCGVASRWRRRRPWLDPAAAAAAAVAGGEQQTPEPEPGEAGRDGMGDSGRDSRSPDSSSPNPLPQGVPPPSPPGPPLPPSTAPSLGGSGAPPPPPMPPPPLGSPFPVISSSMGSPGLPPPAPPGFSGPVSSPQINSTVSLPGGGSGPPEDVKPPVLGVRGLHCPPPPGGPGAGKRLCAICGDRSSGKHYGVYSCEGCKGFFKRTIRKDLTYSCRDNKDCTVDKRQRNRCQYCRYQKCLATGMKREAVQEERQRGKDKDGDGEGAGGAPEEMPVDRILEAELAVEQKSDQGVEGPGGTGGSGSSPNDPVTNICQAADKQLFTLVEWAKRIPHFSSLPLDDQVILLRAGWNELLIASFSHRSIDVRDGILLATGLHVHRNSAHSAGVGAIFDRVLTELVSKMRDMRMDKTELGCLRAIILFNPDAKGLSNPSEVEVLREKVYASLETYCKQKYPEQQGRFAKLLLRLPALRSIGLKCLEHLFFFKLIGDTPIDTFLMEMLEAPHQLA
human Retinoic Acid Receptor gamma (RARg), RARG (gene 5916), sequence (P13631 whole entry, looked up, the tested form may be a part): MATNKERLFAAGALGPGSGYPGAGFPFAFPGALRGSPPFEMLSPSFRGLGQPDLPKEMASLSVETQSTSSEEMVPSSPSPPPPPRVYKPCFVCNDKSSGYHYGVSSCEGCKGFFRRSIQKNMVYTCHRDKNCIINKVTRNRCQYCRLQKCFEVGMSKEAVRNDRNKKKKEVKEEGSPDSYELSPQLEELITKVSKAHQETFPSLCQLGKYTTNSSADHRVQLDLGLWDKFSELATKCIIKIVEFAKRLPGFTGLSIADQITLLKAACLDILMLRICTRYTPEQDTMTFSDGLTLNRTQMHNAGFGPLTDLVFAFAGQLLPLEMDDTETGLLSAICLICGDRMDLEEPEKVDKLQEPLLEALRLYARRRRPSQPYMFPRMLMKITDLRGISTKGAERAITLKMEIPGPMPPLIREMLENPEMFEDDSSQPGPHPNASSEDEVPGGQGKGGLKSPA
human Retinoic Acid Receptor beta (RARb), RARB (gene 5915), sequence (P10826 whole entry, looked up, the tested form may be a part): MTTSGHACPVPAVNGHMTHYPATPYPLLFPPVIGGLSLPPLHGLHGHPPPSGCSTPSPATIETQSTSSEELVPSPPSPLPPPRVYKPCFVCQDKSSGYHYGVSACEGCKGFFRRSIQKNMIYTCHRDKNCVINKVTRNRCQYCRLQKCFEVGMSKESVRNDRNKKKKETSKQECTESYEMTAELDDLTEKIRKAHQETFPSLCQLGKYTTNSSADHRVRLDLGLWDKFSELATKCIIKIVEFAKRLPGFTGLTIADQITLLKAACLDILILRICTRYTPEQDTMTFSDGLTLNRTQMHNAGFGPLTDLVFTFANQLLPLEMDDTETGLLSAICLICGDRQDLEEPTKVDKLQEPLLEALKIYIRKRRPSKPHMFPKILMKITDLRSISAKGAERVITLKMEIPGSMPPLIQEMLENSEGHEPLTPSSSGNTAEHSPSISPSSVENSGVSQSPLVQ
human RAR-related Orphan Receptor beta (RORb), RORB (gene 6096), sequence (Q92753 whole entry, looked up, the tested form may be a part): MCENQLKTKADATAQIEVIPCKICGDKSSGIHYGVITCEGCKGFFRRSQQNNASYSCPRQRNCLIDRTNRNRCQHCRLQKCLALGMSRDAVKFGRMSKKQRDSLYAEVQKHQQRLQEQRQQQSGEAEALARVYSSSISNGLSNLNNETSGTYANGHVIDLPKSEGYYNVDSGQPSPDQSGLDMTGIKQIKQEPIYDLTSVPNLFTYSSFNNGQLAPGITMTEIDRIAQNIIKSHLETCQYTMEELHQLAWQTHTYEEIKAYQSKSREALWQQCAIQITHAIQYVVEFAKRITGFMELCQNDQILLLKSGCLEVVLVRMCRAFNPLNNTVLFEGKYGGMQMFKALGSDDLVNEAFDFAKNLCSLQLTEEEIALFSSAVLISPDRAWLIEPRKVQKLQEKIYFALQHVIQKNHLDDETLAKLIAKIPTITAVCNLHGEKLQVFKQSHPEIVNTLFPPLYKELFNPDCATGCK
Retinoic acid receptor alpha (Homo sapiens), sequence (P10276 whole entry, looked up, the tested form may be a part): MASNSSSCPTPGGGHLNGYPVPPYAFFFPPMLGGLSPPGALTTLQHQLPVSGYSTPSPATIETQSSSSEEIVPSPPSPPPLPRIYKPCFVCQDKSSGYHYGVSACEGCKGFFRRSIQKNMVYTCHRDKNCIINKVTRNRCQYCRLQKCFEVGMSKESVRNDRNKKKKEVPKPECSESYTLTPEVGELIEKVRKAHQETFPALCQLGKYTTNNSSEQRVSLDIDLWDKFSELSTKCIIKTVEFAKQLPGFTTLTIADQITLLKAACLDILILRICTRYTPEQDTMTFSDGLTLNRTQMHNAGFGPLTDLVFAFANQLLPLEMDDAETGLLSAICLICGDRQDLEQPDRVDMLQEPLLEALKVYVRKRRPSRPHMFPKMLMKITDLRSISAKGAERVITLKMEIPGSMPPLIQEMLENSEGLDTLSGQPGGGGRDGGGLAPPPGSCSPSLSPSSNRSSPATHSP
human Peroxisome Proliferator-activated Receptor delta (PPARd), PPARD (gene 5467), sequence (Q03181 whole entry, looked up, the tested form may be a part): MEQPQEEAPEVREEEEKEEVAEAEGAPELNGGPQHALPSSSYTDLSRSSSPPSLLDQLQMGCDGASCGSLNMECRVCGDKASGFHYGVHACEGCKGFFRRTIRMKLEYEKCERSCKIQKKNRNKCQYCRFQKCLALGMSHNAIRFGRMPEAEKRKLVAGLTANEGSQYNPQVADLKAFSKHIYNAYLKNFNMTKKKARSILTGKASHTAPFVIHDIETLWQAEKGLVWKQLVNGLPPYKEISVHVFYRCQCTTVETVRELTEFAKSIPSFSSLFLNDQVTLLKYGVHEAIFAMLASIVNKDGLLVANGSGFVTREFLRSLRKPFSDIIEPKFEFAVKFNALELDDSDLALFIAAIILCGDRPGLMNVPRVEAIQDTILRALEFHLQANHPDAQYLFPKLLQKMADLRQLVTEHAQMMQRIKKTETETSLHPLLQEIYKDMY
Retinoic acid receptor RXR-alpha (Homo sapiens), sequence (P19793 whole entry, looked up, the tested form may be a part): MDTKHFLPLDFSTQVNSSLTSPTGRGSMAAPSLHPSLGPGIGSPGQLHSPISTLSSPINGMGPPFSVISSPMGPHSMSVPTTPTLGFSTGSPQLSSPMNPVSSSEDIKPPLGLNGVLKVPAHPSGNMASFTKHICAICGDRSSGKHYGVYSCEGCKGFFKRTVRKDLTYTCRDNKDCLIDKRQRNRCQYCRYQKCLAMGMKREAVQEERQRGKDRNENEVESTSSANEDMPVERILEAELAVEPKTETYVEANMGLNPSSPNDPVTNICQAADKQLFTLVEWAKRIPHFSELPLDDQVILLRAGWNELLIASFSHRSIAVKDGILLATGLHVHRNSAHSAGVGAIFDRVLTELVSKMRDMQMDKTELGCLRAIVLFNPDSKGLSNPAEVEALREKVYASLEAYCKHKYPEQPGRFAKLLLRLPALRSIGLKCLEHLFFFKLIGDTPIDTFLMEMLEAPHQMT

CC(=O)CN(CC(C)=O)N=O
inactive: [1] | [2] | [3] | [4] | [5] | [6] | [7] | [8] | [9]

Cc1cccc(N=Nc2ccc(N(C)C)cc2)c1
active: [1] 5.01 µM
inactive: [2] | [3] | [4] | [5] | [6] | [7] | [8] | [9]

CCN(N=O)C(N)=O
inactive: [1] | [2] | [3] | [4] | [10] | [11] | [12] | [6] | [8]

Nc1nc(=S)[nH][nH]1
active: [9] 164 µM
inactive: [1] | [2] | [3] | [4] | [12] | [6] | [13]

CCNc1nc(NCC)nc(SC)n1
inactive: [1] | [2] | [3] | [4] | [10] | [11] | [12] | [6] | [14] | [9]

BrCCCCBr
inactive: [1] | [2] | [3] | [4] | [10] | [12] | [13] | [9]

O=NN1CCOCC1
inactive: [1] | [2] | [3] | [4] | [5] | [12] | [8]

O=C(Cl)OCCOCCOC(=O)Cl
inactive: [1] | [2] | [3] | [4] | [10] | [12] | [6] | [7] | [9]

CCOC(=O)c1ccccc1S(=O)(=O)NC(=O)Nc1nc(Cl)cc(OC)n1
inactive: [1] | [2] | [3] | [4] | [11] | [6] | [14] | [7]

CC(c1ccc(O)cc1)c1ccc(O)cc1
inactive: [3] | [4] | [12] | [14] | [8]
active: [1] 67.4 µM | [2] 120 µM | [6] 27.7 µM

Nc1ccc(-c2ccccc2)cc1
active: [1] 32 µM
inactive: [2] | [3] | [4] | [5] | [6] | [7] | [8] | [9]

NC(=O)c1ccc(N)nc1
inactive: [1] | [2] | [3] | [4] | [10] | [11] | [6] | [14] | [7] | [13] | [8]

O=CCCl
inactive: [3] | [4] | [10] | [11] | [12] | [14] | [8] | [9]
active: [1] 23.6 µM | [2] 26 µM
